Reference: PubChem BioAssay (NCATS)
Results filed as inconclusive are left out. Where a call stands in place of a potency, no number is given. Calls of active or inactive are those of the source. Calls follow the shape of the dose curve; as a rule, active = well fitted cell-killing curve with a large enough effect; inconclusive = small, poorly fitted or top-dose-only effect; inactive = no such curve, though single readings can be large or run the other way.

Test: Quantitative High-Throughput drug screen in 47 multiple myeloma cell lines against the NCATS MIPE library collection: NCIH929_DSMZ cell viability assay (AID 1918978); also: nearly all actives have a fitted effect of over 35% in size
Conditions: NCI-H929 myeloma viability, CellTiter-Glo ATP, 48 h; series mostly up to 45.8 µM
From the text: PI: Beverly A. Mock Ph.D.
Laboratory of Cancer Biology and Genetics,
Center for Cancer Research, National Cancer Institute,
National Institute of Health, Bethesda, Maryland
Drug resistance and disease progression are common in multiple myeloma (MM) patients, underscoring the need for new therapeutic combinations. […] We hypothesized that effective combinations would reduce MYC expression and enhance p16 activity. […] These preclinical data identify potentially useful drug combinations for evaluation in drug-resistant MM and reveal potential mechanisms of combined drug sensitivity.
Described herein is the primary MIPE qHTS used to cherrypick compounds. Validated compounds were then further tested for potential synergistic activiy.
[1] Peat TJ, Gaikwad SM, Dubois W, Gyabaah-Kessie N, Zhang S, Gorjifard S, Phyo Z, Andres M, Hughitt VK, Simpson RM, Miller MA, Girvin AT, Taylor A, Williams D, D'Antonio N, Zhang Y, Rajagopalan A, Flietner E, Wilson K, Zhang X, Shinn P, Klumpp-Thomas C, McKnight C, Itkin Z, Chen L, Kazandijian D, Zhang J, Michalowski AM, Simmons JK, Keats J, Thomas CJ, Mock BA. Drug combinations identified by high-throughput screening promote cell cycle transition and upregulate Smad pathways in myeloma. Cancer Lett. 2023 Aug 1;568:216284. doi: 10.1016/j.canlet.2023.216284. Epub 2023 Jun 24. PMID: 37356470; PMCID: PMC10408729.
SEQUENCE No. (e.g., 1, 2, 3, etc.); […] (e.g., Cells, Incubation, Reagent, etc.); VALUE and DESCRIPTION.
1; Cells; 5 uL; white, solid bottom 1536-well Greiner assay plate.
2; Compounds; 23 nL; Kalypsis pin tool (Wako USA) equipped with a 1536-well pin head to transfer to the assay plates.
3; Incubation; 48 hours; 37C incubation.
4; Reagent;5uL; CellTiter Glo (Promega).
5; Detector; 425V; Luminescence; Viewlux PerkinElmer.
NOTES (numbers refer to Sequence numbers above)
1. The cell-based screening methods employed in this study were like those previously published. Briefly, the corresponding myeloma cell lines were screened in 1,536-well plates with 500 cells, 5-uL per well for inhibition of cell viability (assessed by measuring ATP levels with CellTiterGlo).
2. NCATS MIPE 4.0 library of approved and investigational drugs were added using the Kalypsis pin tool. Wells treated with DMSO only for 100% viability and media only for 0% viability were used as controls.
3. The assay plates were covered and incubated for 48 hours in a 37C, 5% CO2 incubator with controlled humidity.
4. After 48 hours, CellTilter-GloTM luminescent substrate mix (Promega) reagent was added to the assay plate and plates we incubated for 5 min at room temperature.
5. Signal was measured as median relative luminescence units on a ViewLux (PerkinElmer) multiplate reader.
[1] Heske CM, Davis MI, Baumgart JT, Wilson K, Gormally MV, Chen L, Zhang X, Ceribelli M, Duveau DY, Guha R, Ferrer M, Arnaldez FI, Ji J, Tran HL, Zhang Y, Mendoza A, Helman LJ, Thomas CJ. Matrix Screen Identifies Synergistic Combination of PARP Inhibitors and Nicotinamide Phosphoribosyltransferase (NAMPT) Inhibitors in Ewing Sarcoma. Clin Cancer Res. 2017 Dec 1;23(23):7301-7311. doi: 10.1158/1078-0432.CCR-17-1121. Epub 2017 Sep 12. PMID: 28899971; PMCID: PMC6636827.
Potency is read from the fitted curve at half-maximal effect.

SMILES | Potency
CN(C)Cc1ccc(-c2nc3cccc4c3n2CCNC4=O)cc1 | 18.7 µM (active)
CC(C)(C)NC(=O)Nc1cccc(Nc2ncc(F)c(NC(C)(C)CO)n2)c1 | inactive
CNC(=O)c1ccccc1Sc1ccc2c(C=Cc3ccccn3)n[nH]c2c1 | 20.9 µM (active)
NS(=O)(=O)c1ccc(NC2=CC(=O)c3ccccc3C2=O)cc1 | 26.4 µM (active)
C[C@]12CC[C@@H]3c4ccc(O)cc4C[C@@H](CCCCCCCCCS(=O)CCCC(F)(F)C(F)(F)F)[C@H]3[C@H]1CC[C@H]2O (stereo not given in full) | 0.0187 µM (active)
c1cc(-c2sc(-c3ccncc3)c(-c3ccncc3)c2-c2ccncc2)ccn1 | 8.33 µM (active)
CC(=NNC(=S)N1CCC1)c1ccccn1 | inactive
CCC(=O)O[C@]1(C(=O)CO)CC[C@H]2[C@@H]3CCC4=CC(=O)CC[C@]4(C)[C@@H]3CC[C@@]21C | inactive
O=C(O)CCC1CCC(c2cc(F)ccc2F)(S(=O)(=O)c2ccc(Cl)cc2)CC1 (stereo not given) | 8.33 µM (active)
N#CC1(c2ccc(NC(=O)c3cccnc3NCc3ccncc3)cc2)CCCC1 | inactive
Cc1cc(OCCCc2c(C(=O)O)n(Cc3cccnc3)c3c(-c4c(COc5ccc(N6CCN([S+](C)(=O)[O-])CC6)cc5)nn(C)c4C)cccc23)cc(C)c1Cl | 3.32 µM (active)
Oc1ccc(C2=Cc3ccc(O)cc3OC2)cc1 | 2.09 µM (active)
COc1cc2c(cc1OC)CN(CCc1ccc(NC(=O)c3cc(OC)c(OC)cc3NC(=O)c3cnc4ccccc4c3)cc1)CC2 | 8.33 µM (active)
O=c1[nH]cnc2c1ncn2[C@H]1CC[C@@H](CO)O1 | inactive
CN(C)Cc1cccc(N=C(c2ccccc2)c2c(O)[nH]c3cc(C(=O)N(C)C)ccc23)c1 | 18.7 µM (active)
COc1cc(O)c2c(c1)C(=O)c1cc(C)cc(O)c1C2=O | inactive
CCC(CC)[C@H](NC(C)=O)[C@@H]1[C@H](O)[C@@H](C(=O)O)C[C@@H]1N=C(N)N | inactive
NC1CCC(Nc2nc(Nc3ccc(C(=O)N4CCCCC4)cc3)c3ncn(-c4cccc(F)c4)c3n2)CC1 (stereo not given) | inactive
CC(C)(C)OC(=O)N[C@H]1CCCCCC=C[C@@H]2C[C@@]2(C(=O)NS(=O)(=O)C2CC2)NC(=O)[C@@H]2C[C@@H](OC(=O)N3Cc4cccc(F)c4C3)CN2C1=O | inactive
O=C(OCC#CCSc1nnc(-c2cccc3ccccc23)o1)c1cc2ccccc2s1 | inactive

SMILES | Potency
COc1cc(NC(=O)c2ccc(-c3ccc(Cl)cc3)o2)cc(OC)c1 | 2.64 µM (active)
O=C1NC(=O)C(=Cc2ccc3nccnc3c2)S1 | 3.63 µM (active)
CON=C(C(=O)N[C@@H]1C(=O)N2C(C(=O)OCOC(=O)C(C)(C)C)=C(C=Cc3scnc3C)CS[C@H]12)c1csc(N)n1 | 20.9 µM (active)
CC(C)(Cc1ccc2ccccc2c1)NC[C@@H](O)COc1cccc(Cl)c1C#N | inactive
NC(=O)c1cnc(-c2ccc(C3(N)CCC3)cc2)c(-c2ccccc2)c1 | 1.48 µM (active)
CCOC(=O)C1=C(N)Oc2ccc(Br)cc2C1C(C#N)C(=O)OCC (stereo not given) | 20.9 µM (active)
Clc1ccc(-c2nc3sccn3c2C=NOCc2ccc(Cl)c(Cl)c2)cc1 | inactive
O=C(NC1CCOCC1)c1ccc(-c2cc(-c3cn[nH]c3-c3ccccn3)ccn2)cc1 | inactive
O=C(O)C(O)Cc1ccc(O)c(O)c1 (stereo not given) | inactive
O=C(CCc1ccc(O)cc1)c1c(O)cc(O)cc1O[C@@H]1O[C@H](CO)[C@H](O)[C@H](O)[C@H]1O | inactive
O=c1cc(-c2ccccc2)oc2cc(O)cc(O)c12 | inactive
COc1ccc2c(Oc3ccc(NC(=O)c4c(C)n(CC(C)(C)O)n(-c5ccccc5)c4=O)nc3)ccnc2c1 | inactive
O=c1ccn([C@@H]2O[C@H](CO)[C@H](O)[C@H]2O)c(=O)[nH]1 | 7.43 µM (active)
C[C@@H]1CCN(C(=O)CC#N)C[C@H]1N(C)c1ncnc2[nH]ccc12 | inactive
CC(=O)Nc1ccc([C@H](C)C(=O)Nc2ncc(C(C)C)s2)cc1 | 0.264 µM (active)
O=c1c(-c2ccc(O)cc2)coc2cc(O)ccc12 | inactive
C=C1C(=O)[C@@]23C(CC[C@@H]1[C@H]2O)[C@@]12CO[C@]3(O)[C@@H](O)[C@@H]1C(C)(C)CC[C@@H]2O (stereo not given in full) | 1.32 µM (active)
COc1cc2ncnc(-n3nc(-c4ccccn4)nc3N)c2cc1OC | 4.18 µM (active)
Cc1ccccc1C(C(=O)NC1CCCCC1)N(C(=O)Cn1ccnc1C)c1cccc(F)c1 (stereo not given) | inactive
C[C@H]1[C@H](NC(=O)C(=NOC(C)(C)C(=O)O)c2csc(N)n2)C(=O)N1S(=O)(=O)O | inactive
